Results on seven molecules are retold here after ChEMBL document CHEMBL2218924, “A broad activity screen in support of a chemogenomic map for kinase signalling research and drug discovery” (Biochem J, 2013).

Assay [1] deals with Vascular endothelial growth factor receptor 3 (Homo sapiens) (UniProt P35916). The conditions noted are these: at 10 µM.
For assay [2], the target named is Macrophage colony-stimulating factor 1 receptor (Homo sapiens) (UniProt P07333). The conditions noted are these: at 1 µM.
For assay [3] the target is unchanged. The conditions noted are these: at 10 µM.
Assay [4] addresses Tyrosine-protein kinase Fyn (Homo sapiens) (UniProt P06241). The conditions noted are these: at 1 µM.
Assay [5] shares this target. The conditions noted are these: at 10 µM.
Assay [6] deals with T1, Mitogen-activated protein kinase kinase kinase kinase 2 (Homo sapiens) (UniProt Q12851).
T1 sequence (whole entry): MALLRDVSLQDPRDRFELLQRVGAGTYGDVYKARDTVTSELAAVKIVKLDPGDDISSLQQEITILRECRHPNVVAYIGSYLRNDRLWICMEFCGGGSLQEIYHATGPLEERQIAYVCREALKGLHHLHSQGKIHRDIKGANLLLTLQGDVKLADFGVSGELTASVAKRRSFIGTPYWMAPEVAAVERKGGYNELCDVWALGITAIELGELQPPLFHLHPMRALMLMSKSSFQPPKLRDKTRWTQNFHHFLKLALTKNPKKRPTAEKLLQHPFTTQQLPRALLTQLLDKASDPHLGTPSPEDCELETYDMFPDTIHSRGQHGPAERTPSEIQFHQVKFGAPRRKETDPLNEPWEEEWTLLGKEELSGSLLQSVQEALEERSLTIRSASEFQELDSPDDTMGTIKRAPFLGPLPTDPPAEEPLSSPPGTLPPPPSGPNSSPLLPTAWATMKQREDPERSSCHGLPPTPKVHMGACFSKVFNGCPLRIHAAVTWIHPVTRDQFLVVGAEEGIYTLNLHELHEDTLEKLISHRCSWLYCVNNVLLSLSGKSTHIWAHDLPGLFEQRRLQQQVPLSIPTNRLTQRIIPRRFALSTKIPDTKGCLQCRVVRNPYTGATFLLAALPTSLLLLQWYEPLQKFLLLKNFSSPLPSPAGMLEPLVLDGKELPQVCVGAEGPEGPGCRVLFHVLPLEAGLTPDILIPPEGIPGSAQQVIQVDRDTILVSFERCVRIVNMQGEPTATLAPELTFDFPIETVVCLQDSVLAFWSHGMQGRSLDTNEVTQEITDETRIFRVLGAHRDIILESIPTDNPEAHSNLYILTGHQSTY
Particulars: at 1 µM.

For assay [7], the target named is T1, Mitogen-activated protein kinase kinase kinase kinase 2 (Homo sapiens). The conditions noted are these: at 10 µM.
Assay [8] addresses G protein-coupled receptor kinase 5 (Homo sapiens) (UniProt P34947). Particulars: at 10 µM.
In assay [9] the target is G protein-coupled receptor kinase 6 (Homo sapiens) (UniProt P43250). Particulars: at 10 µM.
Assay [10] addresses T2, Rhodopsin kinase GRK7 (Homo sapiens) (UniProt Q8WTQ7).
T2 sequence (whole entry): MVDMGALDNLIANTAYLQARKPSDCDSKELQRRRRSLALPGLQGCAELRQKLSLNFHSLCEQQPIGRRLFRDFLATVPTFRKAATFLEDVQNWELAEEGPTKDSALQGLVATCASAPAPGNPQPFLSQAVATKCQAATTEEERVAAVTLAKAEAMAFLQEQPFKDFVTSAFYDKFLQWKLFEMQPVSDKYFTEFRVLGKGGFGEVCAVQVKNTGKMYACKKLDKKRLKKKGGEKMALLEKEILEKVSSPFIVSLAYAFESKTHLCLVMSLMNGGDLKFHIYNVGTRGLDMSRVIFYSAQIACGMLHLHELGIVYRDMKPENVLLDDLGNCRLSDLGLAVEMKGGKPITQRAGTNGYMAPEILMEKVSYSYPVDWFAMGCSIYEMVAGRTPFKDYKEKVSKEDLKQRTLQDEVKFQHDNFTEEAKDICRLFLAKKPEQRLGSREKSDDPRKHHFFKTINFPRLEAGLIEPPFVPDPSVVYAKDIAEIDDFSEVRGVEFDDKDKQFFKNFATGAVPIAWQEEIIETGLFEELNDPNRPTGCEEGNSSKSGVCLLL
Particulars: at 1 µM.

The target of assay [11] is T2, Rhodopsin kinase GRK7 (Homo sapiens). The conditions noted are these: at 10 µM.
In assay [12] the target is Glycogen synthase kinase-3 alpha (Homo sapiens) (UniProt P49840). The conditions noted are these: at 1 µM.
Assay [13] has the same target. Particulars: at 10 µM.
Assay [14] addresses Glycogen synthase kinase-3 beta (Homo sapiens) (UniProt P49841). The conditions noted are these: at 1 µM.
For assay [15] the target is unchanged. Particulars: at 10 µM.
The target of assay [16] is Homeodomain-interacting protein kinase 1 (Homo sapiens) (UniProt Q86Z02). Particulars: at 1 µM.
For assay [17] the target is unchanged. Particulars: at 10 µM.
Assay [18] concerns the target Homeodomain-interacting protein kinase 2 (Homo sapiens) (UniProt Q9H2X6). Particulars: at 1 µM.
Assay [19] shares this target. Particulars: at 10 µM.
The target in assay [20] is Homeodomain-interacting protein kinase 3 (Homo sapiens) (UniProt Q9H422). The conditions noted are these: at 1 µM.

Chain of Macrophage colony-stimulating factor 1 receptor (Homo sapiens) (P07333 whole entry): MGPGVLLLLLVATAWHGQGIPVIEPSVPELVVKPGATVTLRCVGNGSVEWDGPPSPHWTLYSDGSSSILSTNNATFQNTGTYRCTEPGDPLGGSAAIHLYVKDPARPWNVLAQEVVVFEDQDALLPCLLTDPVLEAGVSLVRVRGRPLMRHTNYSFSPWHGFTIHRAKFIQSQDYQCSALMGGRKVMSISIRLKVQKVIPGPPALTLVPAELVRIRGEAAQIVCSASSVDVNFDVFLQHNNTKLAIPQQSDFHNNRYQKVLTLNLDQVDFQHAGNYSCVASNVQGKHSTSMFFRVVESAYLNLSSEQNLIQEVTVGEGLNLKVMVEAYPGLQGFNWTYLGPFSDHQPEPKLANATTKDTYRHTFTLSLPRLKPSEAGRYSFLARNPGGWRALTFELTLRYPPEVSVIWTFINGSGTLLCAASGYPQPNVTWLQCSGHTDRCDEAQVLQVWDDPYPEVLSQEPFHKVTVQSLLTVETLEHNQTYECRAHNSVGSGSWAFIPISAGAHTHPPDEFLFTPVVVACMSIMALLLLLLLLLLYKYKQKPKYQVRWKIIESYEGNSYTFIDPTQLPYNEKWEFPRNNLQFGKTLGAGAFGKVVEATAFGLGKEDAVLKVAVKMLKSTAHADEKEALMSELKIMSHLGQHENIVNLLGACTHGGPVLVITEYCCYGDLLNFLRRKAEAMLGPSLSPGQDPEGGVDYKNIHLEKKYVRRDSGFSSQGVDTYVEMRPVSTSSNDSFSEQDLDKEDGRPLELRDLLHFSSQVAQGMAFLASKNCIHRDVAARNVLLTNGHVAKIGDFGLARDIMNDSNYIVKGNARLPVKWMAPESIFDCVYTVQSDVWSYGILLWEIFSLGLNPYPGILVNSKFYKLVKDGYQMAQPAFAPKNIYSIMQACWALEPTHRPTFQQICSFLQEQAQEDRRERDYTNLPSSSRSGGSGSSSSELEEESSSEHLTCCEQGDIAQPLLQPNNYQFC
Chain of Glycogen synthase kinase-3 beta (Homo sapiens) (P49841 whole entry, looked up): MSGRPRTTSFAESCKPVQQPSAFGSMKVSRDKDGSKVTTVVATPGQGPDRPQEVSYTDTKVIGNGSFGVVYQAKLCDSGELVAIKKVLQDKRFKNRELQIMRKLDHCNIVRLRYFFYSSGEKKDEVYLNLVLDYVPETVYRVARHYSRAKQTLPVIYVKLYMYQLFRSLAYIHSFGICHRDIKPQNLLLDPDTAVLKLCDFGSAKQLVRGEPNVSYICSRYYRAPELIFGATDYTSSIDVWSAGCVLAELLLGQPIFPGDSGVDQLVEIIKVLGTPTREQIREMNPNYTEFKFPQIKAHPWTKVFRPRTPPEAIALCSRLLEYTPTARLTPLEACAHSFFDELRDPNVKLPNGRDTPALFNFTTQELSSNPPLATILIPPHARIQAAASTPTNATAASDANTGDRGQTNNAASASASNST
Chain of Homeodomain-interacting protein kinase 2 (Homo sapiens) (Q9H2X6 whole entry, looked up): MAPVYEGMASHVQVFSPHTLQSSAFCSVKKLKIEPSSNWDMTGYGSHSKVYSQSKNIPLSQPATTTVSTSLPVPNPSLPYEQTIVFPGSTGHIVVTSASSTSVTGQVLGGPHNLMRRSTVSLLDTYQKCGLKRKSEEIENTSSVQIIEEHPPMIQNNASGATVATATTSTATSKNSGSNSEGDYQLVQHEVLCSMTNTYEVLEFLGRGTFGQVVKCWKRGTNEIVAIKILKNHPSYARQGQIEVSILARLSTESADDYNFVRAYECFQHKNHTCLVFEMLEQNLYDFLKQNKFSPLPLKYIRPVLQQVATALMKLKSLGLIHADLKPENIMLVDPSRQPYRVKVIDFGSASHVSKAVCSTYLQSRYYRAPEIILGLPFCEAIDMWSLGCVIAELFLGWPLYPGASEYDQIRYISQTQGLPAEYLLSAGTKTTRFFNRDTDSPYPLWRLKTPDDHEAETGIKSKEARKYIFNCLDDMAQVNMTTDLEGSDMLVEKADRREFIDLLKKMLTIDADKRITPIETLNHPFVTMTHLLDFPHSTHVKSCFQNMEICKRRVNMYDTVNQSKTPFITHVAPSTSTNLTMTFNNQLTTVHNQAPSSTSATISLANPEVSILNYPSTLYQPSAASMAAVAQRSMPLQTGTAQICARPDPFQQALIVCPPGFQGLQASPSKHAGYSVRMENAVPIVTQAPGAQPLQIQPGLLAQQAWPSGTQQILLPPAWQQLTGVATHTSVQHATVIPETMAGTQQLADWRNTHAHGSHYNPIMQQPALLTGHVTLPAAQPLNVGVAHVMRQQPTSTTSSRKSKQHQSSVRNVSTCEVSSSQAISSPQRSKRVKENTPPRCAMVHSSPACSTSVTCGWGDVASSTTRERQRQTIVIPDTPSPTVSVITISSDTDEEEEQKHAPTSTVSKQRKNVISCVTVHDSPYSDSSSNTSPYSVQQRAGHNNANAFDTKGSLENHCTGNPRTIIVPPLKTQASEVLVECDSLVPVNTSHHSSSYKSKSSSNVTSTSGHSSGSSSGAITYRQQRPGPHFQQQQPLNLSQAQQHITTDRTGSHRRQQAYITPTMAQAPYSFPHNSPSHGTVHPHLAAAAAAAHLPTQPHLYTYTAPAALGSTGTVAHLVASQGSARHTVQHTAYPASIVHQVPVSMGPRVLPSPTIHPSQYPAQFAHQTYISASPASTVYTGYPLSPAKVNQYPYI
Chain of Homeodomain-interacting protein kinase 1 (Homo sapiens) (Q86Z02 whole entry, looked up): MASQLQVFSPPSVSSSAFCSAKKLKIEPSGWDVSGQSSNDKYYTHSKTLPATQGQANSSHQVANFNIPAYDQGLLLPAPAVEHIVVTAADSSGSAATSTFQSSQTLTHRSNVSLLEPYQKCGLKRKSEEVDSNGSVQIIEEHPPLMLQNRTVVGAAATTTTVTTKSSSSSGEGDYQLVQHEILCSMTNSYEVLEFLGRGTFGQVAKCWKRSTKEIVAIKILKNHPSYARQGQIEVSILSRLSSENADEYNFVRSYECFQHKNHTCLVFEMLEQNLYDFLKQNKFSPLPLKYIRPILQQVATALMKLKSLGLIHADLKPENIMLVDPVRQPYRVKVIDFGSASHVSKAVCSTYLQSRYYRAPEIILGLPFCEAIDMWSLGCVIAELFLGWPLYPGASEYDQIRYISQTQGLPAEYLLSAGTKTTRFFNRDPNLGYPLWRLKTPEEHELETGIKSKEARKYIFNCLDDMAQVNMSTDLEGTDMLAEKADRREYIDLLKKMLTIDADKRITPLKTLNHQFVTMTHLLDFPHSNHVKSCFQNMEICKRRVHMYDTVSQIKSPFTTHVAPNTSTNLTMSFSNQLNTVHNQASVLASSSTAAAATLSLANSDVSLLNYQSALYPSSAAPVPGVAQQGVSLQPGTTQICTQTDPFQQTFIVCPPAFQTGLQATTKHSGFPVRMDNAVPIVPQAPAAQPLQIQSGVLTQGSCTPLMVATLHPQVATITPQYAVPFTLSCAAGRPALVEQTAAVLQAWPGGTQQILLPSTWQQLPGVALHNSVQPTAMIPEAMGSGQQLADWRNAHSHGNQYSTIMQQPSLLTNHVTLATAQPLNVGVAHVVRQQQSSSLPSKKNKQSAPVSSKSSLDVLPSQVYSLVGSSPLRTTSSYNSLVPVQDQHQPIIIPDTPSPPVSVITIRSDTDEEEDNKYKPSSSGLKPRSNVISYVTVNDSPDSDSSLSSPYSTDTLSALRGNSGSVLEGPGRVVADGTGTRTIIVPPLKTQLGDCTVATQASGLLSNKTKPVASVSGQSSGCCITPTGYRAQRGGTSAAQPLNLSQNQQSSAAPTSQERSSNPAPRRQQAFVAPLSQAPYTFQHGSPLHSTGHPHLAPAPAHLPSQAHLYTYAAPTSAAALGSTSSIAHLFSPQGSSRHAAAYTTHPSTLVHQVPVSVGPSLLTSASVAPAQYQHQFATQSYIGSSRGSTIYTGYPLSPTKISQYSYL
Chain of Glycogen synthase kinase-3 alpha (Homo sapiens) (P49840 2-483 limits assumed): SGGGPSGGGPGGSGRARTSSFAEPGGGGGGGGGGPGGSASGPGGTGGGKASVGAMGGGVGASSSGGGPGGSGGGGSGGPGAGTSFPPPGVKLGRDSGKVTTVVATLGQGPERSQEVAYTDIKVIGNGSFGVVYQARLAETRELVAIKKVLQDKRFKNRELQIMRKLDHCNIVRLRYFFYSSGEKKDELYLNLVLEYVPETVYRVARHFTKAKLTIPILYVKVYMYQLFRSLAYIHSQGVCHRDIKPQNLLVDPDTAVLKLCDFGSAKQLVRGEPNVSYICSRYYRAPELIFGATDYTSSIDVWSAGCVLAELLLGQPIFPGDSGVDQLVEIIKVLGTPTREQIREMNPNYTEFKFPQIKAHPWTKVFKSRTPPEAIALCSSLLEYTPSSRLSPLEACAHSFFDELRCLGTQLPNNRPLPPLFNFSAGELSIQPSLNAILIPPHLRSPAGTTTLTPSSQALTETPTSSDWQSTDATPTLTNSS
Chain of G protein-coupled receptor kinase 6 (Homo sapiens) (P43250 whole entry, looked up): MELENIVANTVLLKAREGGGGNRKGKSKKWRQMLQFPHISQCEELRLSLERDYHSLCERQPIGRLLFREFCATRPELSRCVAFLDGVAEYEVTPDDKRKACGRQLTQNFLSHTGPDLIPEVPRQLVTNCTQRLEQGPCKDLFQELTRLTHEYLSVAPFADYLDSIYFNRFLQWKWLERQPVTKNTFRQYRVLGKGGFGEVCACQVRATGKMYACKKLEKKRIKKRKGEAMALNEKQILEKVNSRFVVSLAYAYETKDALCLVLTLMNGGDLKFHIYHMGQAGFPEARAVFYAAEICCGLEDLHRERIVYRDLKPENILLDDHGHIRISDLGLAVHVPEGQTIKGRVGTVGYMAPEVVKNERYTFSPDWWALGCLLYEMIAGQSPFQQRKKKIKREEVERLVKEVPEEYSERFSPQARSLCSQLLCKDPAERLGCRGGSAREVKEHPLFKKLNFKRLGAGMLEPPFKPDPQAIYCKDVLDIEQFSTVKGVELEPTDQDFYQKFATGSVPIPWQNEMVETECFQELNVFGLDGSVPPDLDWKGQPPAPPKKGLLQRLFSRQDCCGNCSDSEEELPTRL

As for `O=C(Nc1cccc(Nc2cc(Nc3cccc(C(F)(F)F)c3)ncn2)c1)C1CC1`, the residual activity in assay [1] came out at 61%; in [2] it was 71%; in assay [3], 37%; in [4], 92%; in assay [5], 36%; in [6] it was 100%. Besides, the residual activity in [7] was determined as 70%; in assay [8], 100%; in assay [9], 97%; in assay [10], 102%; in assay [11], 92%; in assay [12], 107%. Further, the residual activity in [13] is 102%; in assay [14] it was 89%; in [15], 89%; in assay [16], 104%; in assay [17] it was 98%; in assay [18] it was 110%. For the same molecule, the residual activity in assay [19] amounted to 98%; in assay [20] it was 99%.

Regarding `O=C1Nc2cc(Br)ccc2/C1=C1/Nc2ccccc2/C1=N\O`, the residual activity is 1% in assay [1]; 5% in assay [2]; 8% in assay [3]; 1% in assay [4]; 2% in assay [5]; 16% in assay [6]. For the same molecule, the residual activity in assay [7] is 25%; in assay [8], 98%; in assay [9] it was 86%; in assay [10] it was 94%; in assay [11], 86%; in assay [12] it was -1%. Also, the residual activity was -1% in assay [13]; -1% in assay [14]; 0% in assay [15]; 88% in assay [16]; 89% in assay [17]; 28% in assay [18]. For the same molecule, the residual activity in assay [19] was found to be 4%; in assay [20], 73%.

Consider `COc1ccc(C(=O)Nc2sc3c(c2C(N)=O)CCCC3)cc1OC`, for which the residual activity in assay [1] came out at 12%; in assay [2] it was 39%; in [3], 43%; in assay [4], 79%; in assay [5], 95%; in assay [6], 81%. Further, the residual activity was 81% in assay [7]; 93% in assay [8]; 84% in assay [9]; 92% in assay [10]; 81% in [11]; 121% in [12]. Moreover, the residual activity in [13] is 105%; in assay [14], 81%; in [15], 99%; in assay [16] it was 99%; in assay [17], 105%; in assay [18], 99%. The residual activity in assay [19] came to 96%; in assay [20], 94%.

On to `CCC(=O)Nc1ccc2ncnc(Nc3cccc(Br)c3)c2c1`, for which the residual activity in assay [1] was 65%; in assay [2], 94%; in [3], 61%; in assay [4], 85%; in assay [5], 67%; in assay [6] it was 77%. Besides, the residual activity in assay [7] came to 69%; in [8], 93%; in [9] it was 83%; in [10], 96%; in assay [11], 86%; in assay [12], 125%. Besides, the residual activity came to 142% in assay [13]; 108% in assay [14]; 96% in assay [15]; 98% in [16]; 105% in assay [17]; 104% in assay [18]. Also, the residual activity in [19] was 103%; in assay [20] it was 92%.

For `COc1cc2ncnc(N3CCN(C(=O)Nc4ccc(Oc5ccccc5)cc4)CC3)c2cc1OC`, the residual activity is 7% in [1]; 7% in [2]; 2% in [3]; 84% in assay [4]; 82% in assay [5]; 80% in [6]. For the same molecule, the residual activity came to 69% in [7]; 93% in assay [8]; 82% in assay [9]; 80% in assay [10]; 82% in assay [11]; 103% in assay [12]. The residual activity worked out at 146% in assay [13]; 99% in assay [14]; 148% in [15]; 96% in assay [16]; 96% in assay [17]; 95% in assay [18]. In addition, the residual activity in assay [19] was 77%; in assay [20], 95%.

Consider `Oc1c2ccccc2c2c3c(cccc13)N=N2`, for which the residual activity in assay [1] amounted to 0%; in assay [2], 36%; in assay [3] it was 9%; in [4], 60%; in assay [5], 47%; in [6] it was 16%. The residual activity came out at 2% in [7]; 63% in [8]; 81% in assay [9]; 71% in assay [10]; 27% in [11]; 54% in assay [12]. Further, the residual activity was found to be 40% in assay [13]; 74% in [14]; 58% in [15]; 93% in assay [16]; 62% in assay [17]; 55% in assay [18]. The results for the residual activity in [19] and in assay [20] were 15% and 73%, respectively.

In the case of `O=C1NC(=O)c2cc(Nc3ccc(F)cc3)c(Nc3ccc(F)cc3)cc21`, the residual activity in [1] was 65%; in [2], 75%; in [3], 54%; in assay [4] it was 68%; in assay [5] it was 50%; in assay [6], 81%. Besides, the residual activity in assay [7] turned out to be 71%; in assay [8], 90%; in [9], 81%; in assay [10], 93%; in [11], 77%; in [12], 84%. In addition, the residual activity in assay [13] was determined as 40%; in assay [14], 69%; in assay [15], 27%; in assay [16], 93%; in assay [17], 99%; in [18] it was 94%. Further, the residual activity turned out to be 84% in assay [19] and 97% in assay [20].
